# In the library only some 14% were active in any assay of this set; here they are far more common.
# NS1 function inh: qHTS Assay for Inhibitors of Influenza NS1 Protein Function; Potency, µM (titrated, usually from 46.1 µM), for the others: at the top dose activity, positive = more growth; hit rate 0.4% among 270,000; calls by dose curve; note: potency is the fitted concentration of half-maximal effect; actives are rising curves; nearly all actives have a fitted effect of over 50% in size
#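 Read-out: OD600 growth recovery of NS1-expressing budding yeast. Cells grown overnight at 30C in -URA glucose medium, washed, resuspended and diluted 1:100 in 2% galactose assay medium, pH 6.0. Same strain lacking NS1 served as positive control.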
# Giardia FBPA inh: qHTS Assay for Inhibitors of Fructose-1,6-bisphosphate Aldolase from Giardia Lamblia; A8B2U2; Potency, µM (doses to about 59.6 µM), without a hit: top-dose activity, negative = inhibition, usual class: inhibitors; purified Giardia FBPA; hit rate 0.71% among 290,000; note: potency is the fitted concentration of half-maximal effect; % is set by controls: 0 for no effect and ±100 for the full control effect; nearly all actives have a fitted effect of over 55% in size
#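 40 nM FBPA preincubated 10 min at RT with compound (up to 57.5 uM final), then substrate plus GAPDH/TPI/NAD/arsenate coupling and diaphorase/resazurin added. Fluorescence read after 20 min at RT, 525/598 nm.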
# Cycloheximide cs: Cycloheximide Counterscreen for Small Molecule Inhibitors of Shiga Toxin | max response, % | hit rate 12% among 300,000 | AID 2314, 2010 | cell reporter, cycloheximide protein synthesis inhibition counterscreen; in the data active = max response mostly above about 13%, no sharp cut-off; inactive = mostly below about 14%; note: read at 38.3 µM for the half of the compounds with a filed dose; 0% is about no effect
# LmPK inh: qHTS Assay for Inhibitors of Leishmania Mexicana Pyruvate Kinase (LmPK); AID 1721, 2009; hit rate 0.37% among 290,000; Q27686; Potency, µM (titrated, usually from 57.5 µM), without a hit: top-dose activity change, negative = inhibition, hits mostly inhibitors; purified LmPK, Kinase-Glo ATP luminescence, 1 h; note: potency is the fitted concentration of half-maximal effect; % is set by controls: 0 for no effect and ±100 for the full control effect
# Target sequence (Q27686 whole entry, looked up): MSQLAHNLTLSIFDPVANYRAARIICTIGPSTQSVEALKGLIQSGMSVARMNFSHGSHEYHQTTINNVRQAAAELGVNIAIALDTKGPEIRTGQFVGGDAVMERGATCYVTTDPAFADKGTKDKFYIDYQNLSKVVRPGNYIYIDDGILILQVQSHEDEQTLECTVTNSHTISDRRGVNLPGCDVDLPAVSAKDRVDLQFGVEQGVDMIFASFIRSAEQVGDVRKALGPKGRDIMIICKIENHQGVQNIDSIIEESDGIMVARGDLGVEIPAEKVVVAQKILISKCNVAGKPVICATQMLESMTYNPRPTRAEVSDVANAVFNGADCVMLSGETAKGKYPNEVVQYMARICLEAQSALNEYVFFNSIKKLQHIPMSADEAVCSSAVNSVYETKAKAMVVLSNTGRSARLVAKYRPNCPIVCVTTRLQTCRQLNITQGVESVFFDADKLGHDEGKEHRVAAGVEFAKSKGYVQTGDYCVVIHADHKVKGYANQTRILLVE
#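 Screened at intermediate enzyme activity to detect both inhibitors and activators: LmPK at 0.1 nM, with a 0.5 nM enzyme column as activation reference. PEP 0.5 mM, ADP 0.1 mM; ATP detected by luminescence after 1 h.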
# Shiga toxin inh: A qHTS for Small Molecule Inhibitors of Shiga Toxin; AID 2315, 2010; hit rate 9.2% among 290,000; Vero cells, Shiga toxin protein synthesis inhibition reporter; inhibition, % at 38.7 µM; in the data active = inhibition mostly above about 28%, no sharp cut-off; inactive = mostly below about 43%; note: 0% is about no effect
# Numbers without * were called inactive; i = inactive; ? = inconclusive; / = not tested or not shown; + = active, no number; [ ] = another dose, or the depositor's remark. Unless noted, calls come from the whole dose curve; as a rule, active = well fitted curve in the direction sought with a large enough effect; inconclusive = small, poorly fitted or top-dose-only effect, or another doubt; inactive = no such curve, though single readings can be large; an effect the other way counts as inactive or inconclusive.
SMILES,NS1 function inh,Giardia FBPA inh,Cycloheximide cs,LmPK inh,Shiga toxin inh
Cc1ccc(NC(=S)NCCC2=CCCCC2)cc1,/,3%,34*,-8%,89*
Cc1ccc(C(=O)Oc2cccc(-n3cnnn3)c2)cc1,-15%,1%,40*,0%,57*
O=C(CSc1nc(O)c(C2CCCCC2)c(=O)[nH]1)Nc1ccc(F)cc1,27%,7%,-7,-7%,31
COc1ccc(C2=NN(C(=O)CSc3ncccn3)C(c3cccc(OC)c3OC)C2)cc1 (configuration not stated),/,-5%,-1,-7%,7
O=C(CCc1c[nH]c2ccccc12)NCc1cccc(Cl)c1,-3%,1%,-4,2%,2
O=C(NC1CCCC1)C(c1ccncc1)N(Cc1ccccc1)C(=O)c1ccc(-c2ccccc2)[nH]1 (configuration not stated),2%,-7%,13*,1%,27
CCC(CC)C(=O)Nc1nnc(-c2cccs2)s1,-1%,3%,21*,3%,57
CSCC[C@H](NC(=O)[C@H](Cc1ccccc1)NC(=O)[C@H](Cc1cnc[nH]1)NC(=O)CNC(=O)[C@@H](NC(=O)[C@H](C)NC(=O)[C@H](Cc1c[nH]c2ccccc12)NC(=O)[C@H](CC(C)C)NC(=O)[C@H](CC(N)=O)NC(=O)CN)[C@@H](C)O)C(N)=O,/,0%,-6,/,-4
Cc1cc(C=C2C(=O)c3ccccc3C2=O)c(C)n1-c1ccc(Cl)cc1,-3%,-5%,14*,-4%,-6
Cc1c(C(=O)NCC2CCCO2)sc2nc(-c3ccc(F)cc3)cn12 (configuration not stated),-20%,-11%,32*,2%,32
C[N+]1(CCC[N+]2(C)C[C@H]3[C@H](C2)[C@H]2C=C[C@@H]3CC2)CCOCC1 (some centres not stated),5%,/,/,/,/
Cn1c(N)c(C(=O)N/N=C/c2ccccc2)sc1=S,5%,2%,-1,2%,-4
O=C(CSc1cccc2cccnc12)Nc1ccccc1F,-41%,-11%,16*,-7%,22
C/C(=N\Nc1ccc(F)cc1)c1ccncc1,-18%,-19%,24*,1%,34
CN(C(=S)Nc1cccnc1)c1ccc(O)cc1,-3%,?,9,-3%,23*
CCOc1cnc(-c2ccc(Cl)cc2)o1,11%,-3%,39*,-14%,86*
COc1ccc(NC(=O)CC2S/C(=N\c3nccs3)N(C)C2=O)cc1 (configuration not stated),1%,4%,11,0%,-2
O=[N+]([O-])c1ccc(/C=C/c2ccc3cccc(O)c3n2)cc1,3%,10%,60*,0%,98*
O=C(NN=C1CCCC1)c1cccs1,21%,-5%,63*,0%,91*
Cc1cccc2nc(-c3ccco3)c(Nc3ccc4c(c3)OCO4)n12,/,-5%,31*,2%[11.5 µM],24
O=C(NCc1ccc(Cl)cc1)N1CCN(Cc2ccccc2)CC1,-5%,6%,-2,-4%,-7
Cc1ccc2nc(-c3cccnc3SCC(=O)N3c4ccccc4CC3C)[nH]c2c1 (configuration not stated),25%,0%,31*,7%,136*
COc1ccc2nc(NC(=O)C3CCN(C(=O)c4ccco4)CC3)sc2c1,-14%,-10%,36*,1%,144*
Cc1cc(C)c(NC(=O)Cn2nnc(C(=O)Nc3ccc(F)cc3F)c2N)c(C)c1,-7%,0%,-6,7%,-6
Cc1cc(C)nc(N/N=C/c2ccccc2Cl)n1,1%,-14%,59*,-21%,94*
SMILES,NS1 function inh,Giardia FBPA inh,Cycloheximide cs,LmPK inh,Shiga toxin inh
CCc1ccc(CN(Cc2cccnc2)C(=O)/C=C/c2ccc(OC)cc2)cc1,11%,-2%,25*,-1%,34*
O=C(C1CCC(=O)N(C2CC2)C1)N1CCC(Oc2cccc(C(F)(F)F)c2)CC1 (configuration not stated),-5%,5%,24*,-8%,17
CC(=O)C1=C(S(=O)(=O)c2ccc(C)cc2)CS(=O)(=O)C1,13%,-17%,20*,-21%,29
O=C(c1ccc(OC2CCN(CCc3ccccc3)CC2)cc1)N1CCC[C@H]1CO,4%,2%,0,2%,1
COC(=O)C1CCCN1C(=O)COc1ccc(Cl)cc1Br (configuration not stated),-2%,2%,-2,2%,6
COc1cc(-c2nnn(CC#N)n2)ccc1OCc1ccccc1,-76%,0%,30*,2%,64*
O=C(CNC(=O)c1ccco1)Nc1ccc(F)c(Cl)c1,?,0%,-3,1%,-6
COc1ccc(-c2nc3cnc(OC)nc3n(CCC#N)c2=O)cc1,/,9%,/,/,/
Cc1ccc(C(=O)OCC(=O)NC2CCCC2)cc1,1%,5%,32*,-4%,75*
COc1ccc(NC(=O)c2cccc(N3C(=O)NC4CC3(C)Oc3ccccc34)c2)cc1 (configuration not stated),6%,5%,-4,4%,-20
CCCCOc1ccc(N2CC(C(=O)NCc3ccco3)CC2=O)cc1 (configuration not stated),?,9%,-1,-1%,23
Cc1cccc(NC(=S)NCc2ccccn2)c1,-10%,/,28,-7%,42
Cc1nnc2ccc(N3CCOCC3)nn12,8%,4%,-4,-5%,-10
O=C(/C=C/NNC(=O)c1ccccc1)c1ccc([N+](=O)[O-])cc1,4%,-8%,38*,-25%,87*
COC(=O)/C(C#N)=C1/C=Cc2ccccc2N1C,1%,4%,26*,-2%,61*
Cc1sc2nc(CSc3nc4ccccc4s3)[nH]c(=O)c2c1C,/,17%,21*,0%,80
CCOc1ccc(/C=N/NC2=NCCCCC2)cc1,/,-9%,19*,-5%,27*
O=C(N/N=C/c1cccc(O)c1)N/N=C/c1cccc(O)c1,-7%,0%,28*,1%,55*
COc1ccc(SCC(c2ccccc2)N2CCN(CC(C)C)CCC2=O)cc1 (configuration not stated),/,-2%,9,/,-5
CCc1nc(SCc2ccccc2C#N)n[nH]1,2%,-18%,-2,1%,2
C=CCOc1ccc(Br)cc1/C=N/O,-78%,-2%,-6,4%,-32
NS(=O)(=O)c1ccc(NC(=O)Nc2ccc3c(c2)OCO3)cc1,21%,-7%,41*,7%,96*
COc1ccccc1NC(=O)c1ccc(Br)o1,-36%,0%,14*,-2%,31
Cc1ccc(C(C)(C)NC(=O)C2CCC(=O)N(C3CCCCCC3)C2)cc1 (configuration not stated),-1%,1%,42*,-10%,86*
NNC(=O)c1ccc(-c2ccccc2F)cc1,2%,-10%,7,2%,13
N#Cc1ccc(CSc2nnc(Nc3ccccc3)s2)cc1,-13%,-2%,-3,-2%,-4
CCCN1Cc2cccc(C(=O)Nc3ccc(-c4nc5ccccc5[nH]4)cc3)c2C1=O,13%,4%,18*,-3%,8
